The list is not random: actives were taken first. Their share in the collection is about 6.5%.
Vaccinia Venus: vaccinia inhibition (Venus reporter); Vaccinia virus Venus reporter expression, fluorescence; Potency, µM (top dose mostly 36.5 µM), most hits filed as inhibitors; 330,000 compounds, 0.46% hits; calls by dose curve; tested in A549 cells; further: nearly all actives have a fitted effect of over 30% in size
LASV entry inh: inhibitors of Lassa virus binding or cell entry. AID 540256. Lassa virus pseudotype entry inhibition, cell reporter. 300,000 compounds, 1.2% hits. Potency, µM (highest dose often 37.9 µM), most hits filed as inhibitors; calls by dose curve; tested in HEK293 cells; further: nearly all actives have a fitted effect of over 50% in size
HCMV inh: human cytomegalovirus inhibition; AID 1259415; activity change, negative = inhibition, % at 57.5 µM; 410,000 compounds, 4.5% hits; HFF cells, HCMV-luciferase reporter, 72 h; stronger effect = lower value; in the data active means activity change below about -60%; inconclusive means no clear call, values can overlap the other calls; inactive means above about -39%
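Two-dose cell screen: HFF monolayers treated with compounds and infected with luciferase-expressing HCMV at 1 PFU/cell, 72 h at 37C, then lysed for luciferase measurement.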
Marburg entry inh: Marburg virus entry inhibition. AID 540276. 300,000 compounds, 1.8% hits. Potency, µM (series often up to 37.8 µM), hits mostly inhibitors. Marburg virus pseudotyped entry inhibition, cell reporter; calls by dose curve; tested in HEK293 cells
Vaccinia mCherry: vaccinia inhibition (mCherry reporter) | Vaccinia virus mCherry reporter infection, fluorescence | Potency, µM (doses to about 36.5 µM), most hits filed as inhibitors | 310,000 compounds, 0.63% hits; calls by dose curve; tested in A549 cells; further: nearly all actives have a fitted effect of over 35% in size
FMDV inh: blocks foot and mouth disease virus; FMDV antiviral cell-based qHTS; Potency, µM (titrated, usually from 57.9 µM), hits mostly inhibitors; 410,000 compounds, 1.2% hits; calls by dose curve; tested in HEK293T cells; further: read-out not given here; nearly all actives have a fitted effect of over 45% in size
Hits are given with their value; 0 = inactive; ? = inconclusive; - = no result shown; [ ] = another dose, or the depositor's remark.

SMILES	Vaccinia Venus	LASV entry inh	HCMV inh	Marburg entry inh	Vaccinia mCherry	FMDV inh
CCOC(=O)c1ccc(N2C(=O)c3n[nH]c(C)c3C2c2ccc(CC)cc2)cc1 (stereo not drawn)	0	0	0	?	0	?
Cc1ccc(/C=C2/SC(=S)N(CCCC(=O)Nc3ccc(O)cc3)C2=O)cc1	?	?	-100	?	?	0
Cc1cccc(NC(=O)CNC(=O)Cc2ccc(S(=O)(=O)N3CCOCC3)s2)c1C	-	-	-104	-	-	0
CCOC(=O)c1ccccc1NC(=O)Cn1c(=O)n(CCC(=O)N2CCc3ccccc3C2)c(=O)c2ccccc21	0	?	0	?	0	0
CC1CCN(S(=O)(=O)c2ccc(Oc3ccc([N+](=O)[O-])cc3)cc2)CC1	?	?	-77	0	?	?
C=C1c2ccccc2NC(=S)N1Cc1ccc2c(c1)OCO2	0	0	0	?	0	0
CC(=O)CSc1ncnc2sc3c(c12)CCC(C)C3 (stereo not drawn)	-	0	0	0	-	0
Cc1cc(C(=O)CSc2nc(N)cc(=O)[nH]2)c(C)n1-c1ccc(OC(F)F)cc1	?	?	-106	?	?	3.5µM
CC1CCC(C(O)(C(=O)c2ccccc2)c2ccccc2)C(=O)C1 (stereo not drawn)	0	-	0	-	?	0
Cn1c(N)c(C(=O)COC(=O)c2cc(S(=O)(=O)N3CCOCC3)ccc2F)c(=O)n(C)c1=O	?	0	0	7.1µM	0	0
COc1ccc(-c2cc(C(=O)Nc3cccc(O)c3)no2)cc1	-	-	0	-	-	20µM
Cc1ccc(NC(=O)CSc2nnc(C)n2-c2ccccc2)cc1	0	0	0	0	0	0
CSc1nc2nccc(/C=C\c3ccccc3)n2n1	-	0	-106	0	-	?
CCCC1=Nc2cc(C(=O)NC3CCCCC3)ccc2Sc2ccc(C)cc21	?	?	-91.1	-	?	0
S=C(NCc1ccccc1)NCc1ccccc1	0	0	?	0	0	-
Cc1cc(NC(=O)CCC(=O)N(CCC(C)C)C(C(=O)NC2CCCC2)c2ccccc2C)no1 (stereo not drawn)	0	0	0	?	0	0
CC(C)c1ccc(NC(=O)c2cc(S(=O)(=O)N3CCCC3)c[nH]2)cc1	0	-	-77	-	0	0
Cc1cc(N/N=C/c2ccc([N+](=O)[O-])o2)nc2ccccc12	0	0	-79	?	?	0
CC(=O)[C@@]12C3[C@@H](CCN3C(=O)N[C@H]1c1ccccc1)[C@H]2c1ccccc1 (stereo partly drawn)	-	-	-	0	-	-
O=C(c1cc([N+](=O)[O-])ccc1N1CCCCC1)N1CCc2ccccc21	0	?	?	4.5µM	0	0
CCOc1ccc(NC(=O)CN(C)C(=O)c2cc(C3CC3)nn2-c2ccccc2)cc1OCC	0	?	0	0	0	0
CCOC(=O)c1c(C)[nH]c(CCC(=O)NCCCN2CCN(c3ccc(F)cc3)CC2)c1C	0	0	0	-	0	?
CCOCCCNC(=S)N1CCN(c2nc(-c3ccccc3)cs2)CC1	-	-	-86.1	-	-	?
COc1ccc(NC(=O)Cc2ccc(Cl)cc2Cl)cn1	0	0	-101	0	0	0
N#C/C=C/N1CCN(C(=O)c2ccco2)CC1	-	-	0	-	-	0
SMILES	Vaccinia Venus	LASV entry inh	HCMV inh	Marburg entry inh	Vaccinia mCherry	FMDV inh
Cn1c(SCC2CCCO2)nnc1C1CCN(Cc2ccccc2O)CC1 (stereo not drawn)	0	-	-	-	0	0
CCOC(=O)C1(Cc2ccccc2C(F)(F)F)CCN(C2CCCC2)CC1	0	?	0	7.9µM	0	0
COC(=O)c1ccccc1NC(=O)CNC(=O)c1ccco1	0	0	-72	0	-	0
Clc1ccc2c(N3CCCC3)ccnc2c1	-	0	?	0	-	0
COc1ccc(/C=c2/sc3n(c2=O)C(c2ccccc2OC)C2=C(N=3)c3ccccc3CC2)cc1O (stereo not drawn)	-	0	-64	23µM	-	0
CN(C)C(=O)c1ccc(-c2cncnc2NCCc2cnc[nH]2)cc1	-	-	-	-	-	0
CC(C)(C)n1ncc2c(=O)n(Cc3cccc(Cn4cnc5c(cnn5C(C)(C)C)c4=O)c3F)cnc21	-	-	-87.7	-	-	11.2µM
COC(=O)c1ccc(NC(=O)C2CCN(C(=O)c3cc(OC)c(OC)c(OC)c3)CC2)cc1	0	0	-101.1	0	0	0
Cc1cc(C)cc(OCC(=O)NCC2(N(C)C)CCCCC2)c1	0	0	0	?	0	0
O=C(Nc1ccccc1)C1=C[C@@H](C2CCCCC2)C[C@@H](OCc2ccc(CO)cc2)O1	0	-	-60	-	0	0
CC1(C)OC(=O)C(=NNc2ccc(C(=O)O)cc2)C(=O)O1	0	0	-90	0	0	0
CC(=O)c1ccc(N2CCN(C(=O)c3cccc(Oc4ccccc4)c3)CC2)cc1	0	3.2µM	0	?	0	0
Fc1ccc(NC(=S)NCCN2CCOCC2)c(F)c1F	0	0	?	0	0	0
O=c1oc2ccccc2cc1-c1cn2ccccc2n1	?	1.8µM	-63	?	0	7.9µM
CCN(c1ccccc1)S(=O)(=O)c1ccc(Cl)c(NC(=O)CSc2n[nH]c(N)n2)c1	0	0	-67	0	0	0
CCN(CC)S(=O)(=O)c1ccc(C(=O)Nc2ccc3c(c2)OCO3)cc1	0	?	0	0	0	0
O=C(NNC(=S)Nc1ccccc1)c1ccncc1	0	0	0	0	0	0
CC(C)(C)c1ccc(NC(=O)c2ccc3c(c2)S(=O)(=O)c2ccccc2C3=O)cc1	0	-	0	-	0	0
CC(C)Cc1cc(C(=O)NCC2Cc3cc(F)cc(-c4ccccn4)c3O2)no1 (stereo not drawn)	0	-	-	-	0	0
O=C(NNc1ccnc2cc(Cl)ccc12)C1CCCCC1	0	0	-81.8	?	0	?
Cc1nc2ccccc2c2c(N)c3ccccc3n12	0	0	-63	0	0	0
CCN1CCN(c2ncc(C(=O)Nc3cc(Cl)ccc3OC)c3ccccc23)CC1	?	?	0	2µM	?	0
O=C(Cc1sc(-c2ccccc2)nc1-c1ccccc1)Nc1ccc(Cl)cc1	0	0	-76	0	0	0
O=C(Nc1ncc(S(=O)(=O)c2ccc([N+](=O)[O-])cc2)s1)c1ccccc1F	0[7.34 µM]	-	0	-	0[7.34 µM]	0
C#CCCCON=C1C[C@@H](O)[C@H](O)[C@H]2[C@@H]3C(=O)N(C4CCCCC4)C(=O)[C@@H]3CC[C@@H]12	-	-	-	0	-	-
SMILES	Vaccinia Venus	LASV entry inh	HCMV inh	Marburg entry inh	Vaccinia mCherry	FMDV inh
COc1ccc(S(=O)(=O)Nc2ccc3oc(C)c(C(=O)O)c3c2)cc1	0	-	0	0	0	0
CCc1ccc(NC(=O)Cn2c(C(=O)OC)cc3oc(C)cc32)cc1	0	-	0	0	0	0
CCCC(C)c1nnc(NC(=O)C2CC(=O)N(CCc3ccc(F)cc3)C2)s1 (stereo not drawn)	0	0	0	0	0	0
Cc1ccc(OCC(=O)NCC2(N3CCOCC3)CCCCC2)cc1C	0	0	-60	?	0	0
CCN(CC)CCOC(=O)c1ccc(NC(=O)COc2cc(=O)n(CC)c3ccccc23)cc1	-	0	-101	?	-	0
CCOC(=O)CC1C(=O)NCCN1S(=O)(=O)c1cc(Cl)c(Cl)cc1Cl (stereo not drawn)	0	0	0	1.58µM	?	0
Cc1cc(Nc2cccc([N+](=O)[O-])c2)c2ccccc2n1	?	0	0	0	?	?
CCCCCCc1cc2cc(S(=O)(=O)c3ccc(C)cc3)c(=O)oc2cc1O	0	0	0	0	0	0
Cc1nc2c(-c3ccc(Cl)cc3)c(C)[nH]n2c(=O)c1Cc1ccccc1	?	?	-99	4µM	6.3µM	0
O=C(c1cccs1)N1C(=O)c2cccc3cccc1c23	0	0	0	0	0	0

Source: PubChem
